The text below walks through data of PubChem BioAssay (NCI).

A short description of experiment [1]: NCI Yeast Anticancer Drug Screen. Data for the rad50 strain (AID 155).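 Further: 0% = growth of vehicle-only cultures of the same strain.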 To be noted: S. cerevisiae rad50 strain growth inhibition, hits give high values. The method, boiled down:
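Compounds were tested on a yeast strain with an engineered DNA damage repair alteration; the reported value is growth inhibition normalised to vehicle treatment.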

A short description of experiment [2]: NCI Yeast Anticancer Drug Screen. Data for the mec2-1 strain (AID 157). To be noted: S. cerevisiae mec2-1 strain, hits give high values. In a few lines: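 mec2-1 yeast strain, carrying an alteration in DNA damage repair or cell cycle control, was exposed to compounds; growth inhibition was measured relative to vehicle-treated controls.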
Experiment [3] in a line: NCI Yeast Anticancer Drug Screen. Data for the sgs1 mgt1 strain (AID 161).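 Further: 0% = growth of cultures given vehicle only.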 To be noted: S. cerevisiae sgs1 mgt1 strain, hits give high values. In a few lines: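 This yeast growth screen uses a strain with defined DNA-repair lesions; compound-treated growth is compared with vehicle-treated growth.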
The nature of experiment [4]: NCI Yeast Anticancer Drug Screen. Data for the cln2 rad14 strain (AID 165).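 Further: 0% = growth equal to vehicle treated cultures.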 To be noted: S. cerevisiae cln2 rad14 strain, hits give high values. In a few lines:
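Yeast carrying cln2 and rad14 alterations (cell cycle control and DNA damage repair) were exposed to compounds. Growth inhibition was measured against vehicle-treated controls.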

A short description of experiment [5]: NCI Yeast Anticancer Drug Screen. Data for the bub3 strain (AID 167). Particulars: S. cerevisiae bub3 mutant strain, hits give high values. The method, boiled down:
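Growth of a checkpoint-deficient yeast mutant is measured after compound exposure. Values represent inhibition relative to vehicle.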

Experiment [6] is described as follows: NCI Yeast Anticancer Drug Screen. Data for the mlh1 rad18 strain (AID 175). To be noted: S. cerevisiae mlh1 rad18 strain growth inhibition, hits give high values. The method, boiled down:
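Growth inhibition of the yeast strain was measured after compound exposure and expressed relative to vehicle-treated controls. The strain carries defined defects in DNA damage repair.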

[7] abbreviates: at 5.0 µM (retest, dose inferred, filed as 0.5).
Where [8] appears, read: at 50.0 µM (retest, dose inferred, filed as 5.0).

About 79,000 compounds went through this panel and 15% of them were active in at least one assay; those are over-represented in the sample as a whole. A number with no mark means an inactive call. Active and inactive are the calls of the source. No stated cut-off is given here; in the data, active means growth inhibition above about 70%; inactive means the rest.

As to `Cc1ccc(C(Cc2ccc(N3C(N)=NC(N)=NC3(C)C)cc2)C(=O)Nc2ccc(S(=O)(=O)F)cc2)cc1` (configuration not stated), the growth inhibition in experiment [1] (setting [7]) is 7%; in experiment [1] (setting [8]) it was 99% (active); in experiment [1] (at 50.0 µM) it was 99.2% (active); in experiment [2] (setting [7]), 45%; in experiment [2] (setting [8]), 99% (active); in experiment [2] (at 50.0 µM), 99.6% (active). Besides, the growth inhibition in experiment [3] (setting [7]) was 1%; in experiment [3] (setting [8]), 99% (active); in experiment [3] (at 50.0 µM), 99.8% (active); in experiment [4] (setting [7]), 7%; in experiment [4] (setting [8]) it was 99% (active); in experiment [4] (at 50.0 µM), 98.8% (active). Besides, the growth inhibition was -1% in experiment [5] (setting [7]); 99% (active) in experiment [5] (setting [8]); 98.8% (active) in experiment [5] (at 50.0 µM); 4% in experiment [6] (setting [7]); 99% (active) in experiment [6] (setting [8]); 99.5% (active) in experiment [6] (at 50.0 µM).
Regarding `CNCC(O)c1cn(C)c2ccccc12` (configuration not stated), the growth inhibition in experiment [1] (setting [7]) is 4%; in experiment [1] (setting [8]), 0%; in experiment [1] (at 50.0 µM), 45%; in experiment [2] (setting [7]), 4%; in experiment [2] (setting [8]) it was 3%; in experiment [2] (at 50.0 µM), 20.6%. Moreover, the growth inhibition in experiment [3] (setting [7]) is 3%; in experiment [3] (setting [8]), 5%; in experiment [3] (at 50.0 µM) it was 25.1%; in experiment [4] (setting [7]), 6%; in experiment [4] (setting [8]), 2%; in experiment [4] (at 50.0 µM), 22.1%. For the same compound, the growth inhibition in experiment [5] (setting [7]) was 4%; in experiment [5] (setting [8]) it was 0%; in experiment [5] (at 50.0 µM) it was 48.9%; in experiment [6] (setting [7]) it was 0%; in experiment [6] (setting [8]), -2%; in experiment [6] (at 50.0 µM) it was 40.9%.
For the compound `COC1=[C]([Hg][Br])C(OC)OC1OC` (configuration not stated), the growth inhibition was 99% (active) in experiment [1] (setting [7]); 99% (active) in experiment [1] (setting [8]); 99.6% (active) in experiment [1] (at 50.0 µM); 98% (active) in experiment [2] (setting [7]); 99% (active) in experiment [2] (setting [8]); 99.5% (active) in experiment [2] (at 50.0 µM). The growth inhibition was 99% (active) in experiment [3] (setting [7]); 99% (active) in experiment [3] (setting [8]); 99.5% (active) in experiment [3] (at 50.0 µM); 98% (active) in experiment [4] (setting [7]); 98% (active) in experiment [4] (setting [8]); 98.8% (active) in experiment [4] (at 50.0 µM). Also, the growth inhibition in experiment [5] (setting [7]) was 99% (active); in experiment [5] (setting [8]), 99% (active); in experiment [5] (at 50.0 µM), 98.9% (active); in experiment [6] (setting [7]), 99% (active); in experiment [6] (setting [8]), 99% (active); in experiment [6] (at 50.0 µM), 99.5% (active).
In the case of `CCCCCCCCCCCCC(=O)[O][Hg][c]1ccccc1`, the growth inhibition in experiment [1] (setting [7]) is 99% (active); in experiment [1] (setting [8]), 99% (active); in experiment [1] (at 50.0 µM) it was 99.2% (active); in experiment [2] (setting [7]), 100% (active); in experiment [2] (setting [8]), 100% (active); in experiment [2] (at 50.0 µM), 99.5% (active). Moreover, the growth inhibition was 100% (active) in experiment [3] (setting [7]); 100% (active) in experiment [3] (setting [8]); 99.5% (active) in experiment [3] (at 50.0 µM); 99% (active) in experiment [4] (setting [7]); 99% (active) in experiment [4] (setting [8]); 99.3% (active) in experiment [4] (at 50.0 µM). Moreover, the growth inhibition in experiment [5] (setting [7]) is 99% (active); in experiment [5] (setting [8]) it was 99% (active); in experiment [5] (at 50.0 µM), 100% (active); in experiment [6] (setting [7]) it was 99% (active); in experiment [6] (setting [8]) it was 99% (active); in experiment [6] (at 50.0 µM), 99.5% (active).
Turning to `COc1cc(Br)cc(/C=C(\C)[N+](=O)[O-])c1O`, the growth inhibition in experiment [1] (setting [7]) is 11%; in experiment [1] (setting [8]), 96% (active); in experiment [1] (at 50.0 µM), 99.5% (active); in experiment [2] (setting [7]), 7%; in experiment [2] (setting [8]), 95% (active); in experiment [2] (at 50.0 µM) it was 99.8% (active). For the same compound, the growth inhibition in experiment [3] (setting [7]) was 18%; in experiment [3] (setting [8]) it was 97% (active); in experiment [3] (at 50.0 µM), 99.8% (active); in experiment [4] (setting [7]), -5%; in experiment [4] (setting [8]), 94% (active); in experiment [4] (at 50.0 µM), 99.5% (active). In addition, the growth inhibition in experiment [5] (setting [7]) was -1%; in experiment [5] (setting [8]), 97% (active); in experiment [5] (at 50.0 µM), 99.7% (active); in experiment [6] (setting [7]) it was 9%; in experiment [6] (setting [8]), 97% (active); in experiment [6] (at 50.0 µM) it was 99.7% (active).
For the compound `CN(C)CCCNc1ccnc2c(COC(=O)N(CCCl)CCCl)ccc([N+](=O)[O-])c12`, the growth inhibition in experiment [1] (setting [7]) was 15%; in experiment [1] (setting [8]) it was 33%; in experiment [1] (at 50.0 µM) it was 52.5%; in experiment [2] (setting [7]) it was 23%; in experiment [2] (setting [8]) it was 41%; in experiment [2] (at 50.0 µM), 53.7%. In addition, the growth inhibition in experiment [3] (setting [7]) was 34%; in experiment [3] (setting [8]), 75% (active); in experiment [3] (at 50.0 µM), 74.2% (active); in experiment [4] (setting [7]) it was 22%; in experiment [4] (setting [8]), 63%; in experiment [4] (at 50.0 µM), 43.6%. Moreover, the growth inhibition in experiment [5] (setting [7]) was 10%; in experiment [5] (setting [8]), 42%; in experiment [5] (at 50.0 µM) it was 38.1%; in experiment [6] (setting [7]) it was 22%; in experiment [6] (setting [8]), 82% (active); in experiment [6] (at 50.0 µM), 84.7% (active).
Consider `CCOc1cc(/C=C/[N+](=O)[O-])ccc1O`, for which the growth inhibition in experiment [1] (setting [7]) is -112%; in experiment [1] (setting [8]), 93% (active); in experiment [1] (at 50.0 µM) it was 77.2% (active); in experiment [2] (setting [7]), -44%; in experiment [2] (setting [8]) it was 73% (active); in experiment [2] (at 50.0 µM) it was 65.8%. For the same compound, the growth inhibition is -46% in experiment [3] (setting [7]); 95% (active) in experiment [3] (setting [8]); 77.7% (active) in experiment [3] (at 50.0 µM); -52% in experiment [4] (setting [7]); 75% (active) in experiment [4] (setting [8]); 55% in experiment [4] (at 50.0 µM). Moreover, the growth inhibition is -60% in experiment [5] (setting [7]); 90% (active) in experiment [5] (setting [8]); 43.4% in experiment [5] (at 50.0 µM); -93% in experiment [6] (setting [7]); 94% (active) in experiment [6] (setting [8]); 96.6% (active) in experiment [6] (at 50.0 µM).
For `COc1cc2c3c(c1)-c1c(ccc(OC)c1OC)CC3N(CCCl)CC2` (configuration not stated), the growth inhibition is 15% in experiment [1] (setting [7]); 92% (active) in experiment [1] (setting [8]); 87% (active) in experiment [1] (at 50.0 µM); 11% in experiment [2] (setting [7]); 69% in experiment [2] (setting [8]); 38.9% in experiment [2] (at 50.0 µM). Also, the growth inhibition in experiment [3] (setting [7]) is 7%; in experiment [3] (setting [8]), 71% (active); in experiment [3] (at 50.0 µM), 77.2% (active); in experiment [4] (setting [7]), 7%; in experiment [4] (setting [8]), 77% (active); in experiment [4] (at 50.0 µM) it was 31.8%. The growth inhibition was 13% in experiment [5] (setting [7]); 75% (active) in experiment [5] (setting [8]); 28.9% in experiment [5] (at 50.0 µM); 12% in experiment [6] (setting [7]); 78% (active) in experiment [6] (setting [8]); 86.7% (active) in experiment [6] (at 50.0 µM).
Take `c1ccc(P(CC[As](c2ccccc2)c2ccccc2)CC[As](c2ccccc2)c2ccccc2)cc1`: the growth inhibition in experiment [1] (setting [7]) was 95% (active); in experiment [1] (setting [8]), 95% (active); in experiment [1] (at 50.0 µM), 89% (active); in experiment [2] (setting [7]) it was 81% (active); in experiment [2] (setting [8]), 81% (active); in experiment [2] (at 50.0 µM), 90.8% (active). Further, the growth inhibition in experiment [3] (setting [7]) was 47%; in experiment [3] (setting [8]), 47%; in experiment [3] (at 50.0 µM), 88.5% (active); in experiment [4] (setting [7]), 76% (active); in experiment [4] (setting [8]), 76% (active); in experiment [4] (at 50.0 µM), 89.3% (active). The growth inhibition in experiment [5] (setting [7]) was 84% (active); in experiment [5] (setting [8]), 84% (active); in experiment [5] (at 50.0 µM) it was 90.8% (active); in experiment [6] (setting [7]) it was 80% (active); in experiment [6] (setting [8]), 80% (active); in experiment [6] (at 50.0 µM) it was 88.6% (active).
